In PubChem BioAssay (EPA / NIEHS):
More than one record can exist for a structure, and the calls need not agree. The source made the active and inactive calls. The calls were made as follows: active = hit-call score of the fitted dose curve at least 0.9, where 1 is the maximum; inactive = score below 0.9.

Experiment: ATG_PXRE_CIS: Attagene CIS-FACTORIAL HepG2 Assay for human Pregnane X Receptor Element (PXRE) (AID 2282957)
Conditions: HepG2 Attagene CIS-FACTORIAL PXRE reporter, mRNA; actives raise or lower the signal
Method: ATG_CIS is a cell-based, multiplexed-readout assay that uses HepG2, a human liver cell line, with measurements taken at 24 hours after chemical dosing in a 24-well plate.ATG_PXRE_CIS is one of 52 assay component(s) measured or calculated from the ATG_CIS assay. It is designed to make measurements of mRNA induction, a form of inducible reporter, as detected with fluorescence intensity signals by Reverse transcription polymerase chain reaction (RT-PCR) and Capillary electrophoresis technology.Data from the assay component ATG_PXRE_CIS was analyzed into 1 assay endpoint. This assay endpoint, ATG_PXRE_CIS, was analyzed with bidirectional fitting relative to DMSO as the negative control and baseline of activity. Using a type of inducible reporter, measures of mRNA for gain or loss-of-signal activity can be used to understand the reporter gene at the transcription factor-level as they relate to the gene NR1I2. Furthermore, this assay endpoint can be referred to as a primary readout, because this assay has produced multiple assay endpoints where this one serves a reporter gene function. To generalize the intended target to other relatable targets, this assay endpoint is annotated to the nuclear receptor intended target family, where the subfamily is non-steroidal.
Human liver HepG2 cells are transiently transfected with multiple reporter transcription units (MRTUs) in 6-well plates using FuGene 6 reagent (Roche; 3 ml FuGene/1 mg DNA). The MRTU constructs are regulated by a cis-regulating element (promoter). […] A major difference between the CIS and TRANS system is that in CIS activities of endogenous TFs are measured, whereas the TRANS assay evaluates changes in activities of exogenous, chimeric NR-Gal4 proteins. […] At the end of 24 hour incubation, total RNA was isolated using TriZol reagent (Invitrogen). The isolated RNA is then reverse-transcribed using oligo(dT) primer and Mo-MLV reverse transcriptase (Invitrogen) with DNAse I (Ambion) treatment for 30 min. The one-tenth of the produced cDNA was amplified by PCR using Taq DNA polymerase (Invitrogen) and two reporter sequence-specific primers. The PCR products were fluorescently labeled by primer extension with 6-arboxyfluorescein (6-FAM) 5'-labeled reporter sequence-specific primer (2 min at 95 C, 20 s at 68 C and 10 min at 72 C) and these products were digested with 5U of HpaI (New England Biolabs) for 2h at 37 C. The fragments were purified using Qiaquick PCR columns (Qiagen), analyzed on an ABI 3130xL genetic analyzer (Applied Biosystems) with peak positions identified by using a set of X-rhodamine (ROX)-labeled MapMarker1000 molecular weight standards (BioVentures). The raw capillary electrophoresis data was processed using Attagraph software (Attagene).

SMILES | AC50 | outcome
CCc1c(Br)c(Br)c(Br)c(Br)c1Br | 8.3 µM (active) | –
O=C(OCCOCCOCCOC(=O)c1ccccc1)c1ccccc1 | – | inactive
O=C(CC(=O)C(F)(F)C(F)(F)F)C(F)(F)F | 76.4 µM (active) | inactive
COC(OC(C)=O)c1ccccc1 (stereo not given) | – | inactive
Nc1ccc(S(=O)(=O)Nc2nccs2)cc1 | – | inactive
O=C(C=Cc1ccccc1)OCC=Cc1ccccc1 | 15.9 µM (active) | –
C=CC(F)(F)C(F)(F)C(F)(F)C(F)(F)C(F)(F)C(F)(F)C(F)(F)C(F)(F)F | – | inactive
Nc1ccc([N+](=O)[O-])cc1O | – | inactive
OCCCC(F)(F)C(F)(F)C(F)(F)C(F)(F)C(F)(F)C(F)(F)C(F)(F)F | 79.6 µM (active) | inactive
CCN(Cc1cccc(S(=O)(=O)O)c1)c1ccc(C(=C2C=CC(=[N+](CC)Cc3cccc(S(=O)(=O)O)c3)C=C2)c2ccc(O)cc2S(=O)(=O)[O-])cc1 | – | inactive
O=C(O)C(F)(F)C(F)(F)C(F)(F)C(F)(F)C(F)(F)C(F)(F)C(F)(F)C(F)(F)C(F)(F)C(F)(F)C(F)(F)C(F)(F)F | – | inactive
C1COCCN1 | 27.2 µM (active) | inactive
CO[Si](OC)(c1ccccc1)c1ccccc1 | 18.1 µM (active) | –
FC(F)(F)C(F)(F)C(F)(F)C(F)(F)C(F)(F)C(F)(F)C(F)(F)C(F)(F)CCS | – | inactive
FC(F)(F)C(F)(F)CNCC(F)(F)C(F)(F)F | – | inactive
OCC(F)(F)C(F)(F)C(F)(F)C(F)(F)C(F)(F)C(F)(F)F | 242 µM (active) | –
CCCCCCCCCCCCCCCC[N+](C)(C)Cc1ccccc1 | – | inactive
O=C(O)C(F)(F)C(F)(F)C(F)(F)F | – | inactive

SMILES | AC50 | outcome
CCC(=O)OCCc1ccccc1 | – | inactive
C=CC(=O)OCC(F)(F)C(F)(F)C(F)(F)C(F)(F)C(F)(F)C(F)(F)C(F)(F)F | – | inactive
OCC(F)(F)C(F)(F)C(F)(F)F | – | inactive
CC(C)OC(=O)c1ccccc1C(=O)OC(C)C | 3.7 µM (active) | –
FC(F)(F)C(F)(F)C(F)(F)C(F)(F)C(F)(F)C(F)(F)CCS | – | inactive
FC(F)(F)C(F)(F)C(F)(F)C(F)(F)C(F)(F)C(F)(F)C(F)(F)Br | – | inactive
c1ccc(-c2ccccc2-c2ccccc2)cc1 | 5.73 µM (active) | –
O=C(O)C(F)(OC(F)(F)C(F)(OC(F)(F)C(F)(OC(F)(F)C(F)(F)C(F)(F)F)C(F)(F)F)C(F)(F)F)C(F)(F)F (stereo not given) | 83.3 µM (active) | inactive
O=C(O)C(F)(F)C(F)(F)C(F)(F)C(F)(F)C(F)(F)C(F)(F)C(F)(F)C(F)(F)C(F)(F)C(F)F | 18.8 µM (active) | –
CCCCCCC(C)OC(=O)CCCCC(=O)OC(C)CCCCCC (stereo not given) | 12.8 µM (active) | –
C=CC/C=C/C/C=C/C/C=C/C | – | inactive
FC(F)(F)C(F)(F)C(F)(F)C(F)(F)CCI | – | inactive
CCCCOc1ccc(N)cc1 | – | inactive
FC(F)(I)C(F)(F)C(F)(F)C(F)(F)I | – | inactive
CCO[Si](CCC(F)(F)C(F)(F)C(F)(F)C(F)(F)C(F)(F)C(F)(F)F)(OCC)OCC | – | inactive
O=C(Cl)C(F)(F)C(F)(F)C(F)(F)C(F)(F)C(F)(F)C(F)(F)C(F)(F)C(F)(F)F | 8.97 µM (active) | –
Oc1ccc(Nc2ccccc2)cc1 | 21.9 µM (active) | –
O=S(=O)(OCC(F)F)C(F)(F)F | – | inactive
